Cycloheximide cs: counter-screen hit for Shiga toxin inhibitors, cycloheximide | cell reporter, cycloheximide protein synthesis inhibition counterscreen | max response, % | actives 12% (n = 300,000) | AID 2314; in the data active = max response mostly above about 13%, no sharp cut-off; inactive = mostly below about 14%; also: read at 38.3 µM for the half of the compounds with a filed dose
FMDV inh: antivirals against foot and mouth disease virus | FMDV antiviral cell-based qHTS | Potency, µM (highest dose often 57.9 µM), most hits filed as inhibitors | actives 1.2% (n = 410,000); calls by dose curve; tested in HEK293T cells; also: read-out not given here; nearly all actives have a fitted effect of over 45% in size
Sm TGR inh: inhibitors of Schistosoma mansoni thioredoxin glutathione reductase; Q962Y6; purified TGR, DTNB reduction, TNB absorbance 405 nm; Potency, µM (series often up to 114 µM), actives largely listed as inhibitors; actives 3% (n = 360,000); AID 485364; active = well fitted inhibition curve with a large enough effect; inconclusive = small, poorly fitted or top-dose-only effect; inactive = no such curve, though single readings can be large or run the other way; also: nearly all actives have a fitted effect of over 60% in size
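TGR 20 nM + NADPH 100 uM (dispensed conc.), cpd preinc 15 min RT; start with NADPH (500 uM addition) then DTNB (15 mM addition). Kinetic TNB absorbance, 405 nm filter. Four-parameter Hill fit across titration.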
Shiga inhibitor: Shiga toxin inhibition | Vero cells, Shiga toxin protein synthesis inhibition reporter | inhibition, % at 38.7 µM | actives 9.2% (n = 290,000); in the data active = inhibition mostly above about 28%, no sharp cut-off; inactive = mostly below about 43%
Numbers stand for hits; [ ] = dose if it differs, or a comment. Most compounds without a hit are left out; they make up all but 12% or so of the library.

For COc1cccc(N2CCN(C(=O)Cn3cnc4onc(-c5ccc(F)cc5)c4c3=O)CC2)c1 the results were FMDV inh inactive and Sm TGR inh inactive.
Screening CCOc1ccc(S(=O)(=O)NCc2nc3cccnc3n2Cc2ccccc2OC)cc1 returned FMDV inh inactive and Sm TGR inh inactive.
`Cc1cc(C(=O)COc2cccnc2[N+](=O)[O-])c(C)n1-c1ccccc1F` gave Cycloheximide cs 39.6, FMDV inh inactive, Sm TGR inh inactive and Shiga inhibitor 86.7.
Screening O=C(CSc1ncccn1)Nc1cc(Cl)ccc1[N+](=O)[O-] returned Cycloheximide cs 23, FMDV inh inactive, Sm TGR inh inactive and Shiga inhibitor inactive.
COc1ccc2c(c1)OCc1c-2oc2cc(OC)ccc12 was read as FMDV inh inactive.
`O=[N+]([O-])c1ccc(/C([O-])=C(/C(=S)Nc2ccccc2F)[n+]2ccccc2)cc1` gave Cycloheximide cs inactive, FMDV inh inactive, Sm TGR inh inactive and Shiga inhibitor inactive.
`CC(=O)c1cccc(N(C(=O)Cn2nnc3ccccc32)C(C(=O)NCc2ccccc2)c2ccc(F)cc2)c1` (stereo not given) gave FMDV inh inactive and Sm TGR inh inactive.
CC(=O)c1cccc(Nc2ccc(-c3ccccc3F)nn2)c1 was read as Cycloheximide cs 37.7, FMDV inh inactive, Sm TGR inh inactive and Shiga inhibitor 93.6.
O=C(NCc1ccco1)c1cccc(NC(=O)c2ccco2)c1 was read as Cycloheximide cs inactive, FMDV inh inactive, Sm TGR inh 45µM and Shiga inhibitor inactive.
CC(SC1=NCCS1)C(=O)Nc1nnc(-c2ccc(F)cc2)s1 (stereo not given) was read as Cycloheximide cs inactive, FMDV inh inactive, Sm TGR inh inactive and Shiga inhibitor inactive.
`CC(C)c1ccc2nc(N)sc2c1` gave Cycloheximide cs 26, FMDV inh inactive, Sm TGR inh inactive and Shiga inhibitor 64.
Cc1ccc2cccnc2c1NC(=S)NC(=O)c1ccccc1 was read as Cycloheximide cs 26, FMDV inh inconclusive, Sm TGR inh 35µM and Shiga inhibitor 70.
For O=C(Nc1ccccc1N1CCOCC1)c1cccnc1 the results were Cycloheximide cs inactive, FMDV inh inactive, Sm TGR inh inactive and Shiga inhibitor inactive.
C#CCCCCCCCCCCCC(O)CC(O)COC(C)=O (stereo not given) was read as FMDV inh inactive.
For O=C(/C=C/c1ccc2c(c1)OCO2)Nc1nc(-c2ccccc2)cs1 the results were Cycloheximide cs inactive, FMDV inh 14.1µM, Sm TGR inh inactive and Shiga inhibitor inactive.
CCOC(=O)Cn1c(=O)c(-c2cc(Br)ccc2N)nc2ccccc21 was read as Cycloheximide cs inactive, FMDV inh inactive, Sm TGR inh inactive and Shiga inhibitor inactive.
`Cn1cnc2c(=O)oc3ccc(S(=O)(=O)N4CCN(c5ccccc5F)CC4)cc3c21` gave FMDV inh inactive and Sm TGR inh inactive.
For O=C(Nc1cccnc1)OC1CCCC1 the results were Cycloheximide cs 22, FMDV inh inactive, Sm TGR inh inactive and Shiga inhibitor inactive.
`Nc1c(C(=O)Nc2ccc(F)cc2)sc2nc(-c3ccco3)ccc12` gave Cycloheximide cs 32, FMDV inh inactive, Sm TGR inh inconclusive and Shiga inhibitor inactive.
Screening CCCCC/C=C\C\C=C/C=C/C=C/[C@@H](SC[C@H](N)C(=O)NCC(=O)O)[C@@H](O)CCCC(=O)O returned FMDV inh inactive[0.463 µM].
O=C(NCCc1ccc(F)cc1)c1cccs1 was read as Cycloheximide cs 26, FMDV inh inactive, Sm TGR inh inactive and Shiga inhibitor 91.
For CN(C)S(=O)(=O)c1ccc(C(=O)Nc2nnc(-c3cccs3)o2)cc1 the results were Cycloheximide cs 18.9, FMDV inh inactive, Sm TGR inh inactive and Shiga inhibitor inactive.
For Cc1ccc(C(=O)NC(=S)NNS(=O)(=O)c2ccccc2)cc1 the results were Cycloheximide cs inactive, FMDV inh inactive, Sm TGR inh 12.6µM and Shiga inhibitor inactive.
`CCC(Oc1ccccc1)C(=O)NC1CCCCCC1` (stereo not given) gave Cycloheximide cs inactive, FMDV inh inactive, Sm TGR inh inactive and Shiga inhibitor inactive.
`CCOc1ccc(/C=C2\SC(=O)N(CCNC(=O)C3COc4ccccc4O3)C2=O)cc1OC` (stereo not given) gave Cycloheximide cs 19.3, FMDV inh inconclusive, Sm TGR inh 35.5µM and Shiga inhibitor inactive.
Screening COc1ccc(NC(=O)CSc2nnc(Cc3cccn3C)n2-c2ccc(F)cc2)cc1OC returned Cycloheximide cs inactive, FMDV inh inactive, Sm TGR inh 45µM and Shiga inhibitor inactive.
For COc1cccc(-c2nc3c(c(SCC(=O)N4CCOCC4)n2)Cc2c(CO)cnc(C)c2O3)c1 the results were Cycloheximide cs inactive, FMDV inh inactive, Sm TGR inh inconclusive and Shiga inhibitor inactive.
For Cc1c(/C=N\NC(=O)c2cccc(F)c2)cnn1C the results were Cycloheximide cs 45, FMDV inh inactive, Sm TGR inh inactive and Shiga inhibitor 92.

From PubChem
